Data as given in PubChem BioAssay AID1159580 (chemical genetic matrix, 2015).
“And” between values parts separate entries of the source, which are not always exact repeats. Equal values may be shown once. Screen size: about 5,500 compounds; about 2,000 (36%) were called active. Roughly 18% stayed inconclusive and do not appear here. Cut-off read from the data, not from the text of the source: active = normalized growth mostly below about 0.91 (no sharp cut-off); inconclusive = no clear call, values can overlap the other calls; inactive = mostly above about 0.92. The list shows a part of the results.

Assay: chemical genetic growth profiling, strain panel (AID 1159580);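 note: tested at 20 µM; growth read once vehicle control cultures reached saturation at 30 °C; 1 = growth at the plate median or of vehicle wells; lower values mean less growth of the strain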
Conditions: S. cerevisiae deletion strains, growth OD

Measured: normalized growth

NCCCC[C@H](N[C@@H](CCc1ccccc1)C(=O)O)C(=O)N1CCC[C@H]1C(=O)O
inactive: locus YAL021C, strain ccr4, hits give low values 1.01 | locus YAL026C, strain drs2, hits give low values 1.02 | locus YAL030W, strain snc1, hits give low values 0.978 | locus YBL061C, strain skt5, hits give low values 1.01 | locus YBR009C, strain hhf1, hits give low values 0.98 | locus YBR021W, strain FUR4, hits give low values 1.01 | locus YBR023C, strain chs3, hits give low values 0.998 | locus YBR171W, strain sec66, hits give low values 1.02 | locus YBR229C, strain ROT2, hits give low values 0.962 | locus YBR231C, strain swc5, hits give low values 1.01 | locus YBR279W, strain paf1, hits give low values 0.998 | locus YCL011C, strain gbp2, hits give low values 0.997 | locus YCL016C, strain dcc1, hits give low values 0.99 | locus YCL029C, strain bik1, hits give low values 0.992 | locus YCL069W, strain vba3, hits give low values 1.03 | locus YCR088W, strain abp1, hits give low values 1.03 | locus YDL005C, strain med2, hits give low values 1.03 | locus YDL035C, strain GPR1, hits give low values 0.995 | locus YDL040C, strain nat1, hits give low values 0.998 | locus YDL074C, strain BRE1, hits give low values 0.932 | locus YDL101C, strain DUN1, hits give low values 0.982 | locus YDL134C, strain PPH21, hits give low values 1 | locus YDL185W, strain tfp1, hits give low values 0.989 | locus YDL192W, strain arf1, hits give low values 0.992 | locus YDR001C, strain nth1, hits give low values 1.01 | locus YDR069C, strain doa4, hits give low values 0.935 | locus YDR101C, strain arx1, hits give low values 0.995 | locus YDR137W, strain rgp1, hits give low values 0.994 | locus YDR150W, strain NUM1, hits give low values 0.99 | locus YDR159W, strain sac3, hits give low values 0.923 | locus YDR162C, strain NBP2, hits give low values 0.994 | locus YDR195W, strain ref2 0.987 | locus YDR297W, strain sur2, hits give low values 0.979 | locus YDR318W, strain mcm21, hits give low values 1 | locus YDR334W, strain swr1, hits give low values 1.01 | locus YDR335W, strain msn5, hits give low values 0.972 | locus YDR388W, hits give low values 0.993 | locus YDR392W, strain spt3, hits give low values 1.01 | locus YDR502C, strain sam2, hits give low values 0.999 | locus YEL003W, strain gim4, hits give low values 1.02 | locus YEL037C, strain rad23, hits give low values 1.01 | locus YEL061C, strain CIN8 (second series), hits give low values 1.02 | locus YEL061C, strain CIN8, hits give low values 0.978 | locus YER015W, strain faa2, hits give low values 1 | locus YER016W, strain bim1, hits give low values 0.997 | locus YER110C, hits give low values 0.989 | locus YER111C, strain swi4, hits give low values 1.02 | locus YER155C, strain BEM2 (second series), hits give low values 0.994 | locus YER155C, strain BEM2, hits give low values 0.996 | locus YER167W, strain BCK2, hits give low values 0.989 | locus YFR010W, strain ubp6, hits give low values 1.01 | locus YGL078C, strain dbp3, hits give low values 1 | locus YGL086W, strain mad1, hits give low values 0.982 | locus YGL167C, strain pmr1, hits give low values 1.01 | locus YGL173C, strain kem1, hits give low values 1.04 | locus YGL227W, strain vid30, hits give low values 1.01 | locus YGL240W, strain doc1, hits give low values 0.92 | locus YGL248W, strain PDE1, hits give low values 0.966 | locus YGL253W, strain hxk2, hits give low values 0.971 | locus YGR135W, strain pre9, hits give low values 1.01 | locus YGR252W, strain gcn5, hits give low values 1.02 | locus YHR013C, strain ard1, hits give low values 1.01 | locus YHR027C, strain rpn1, hits give low values 0.985 | locus YHR030C, strain SLT2, hits give low values 0.996 and 1.03 | locus YHR079C, strain IRE1 (second series), hits give low values 0.999 | locus YHR079C, strain IRE1, hits give low values 1.05 | locus YHR094C, strain hxt1, hits give low values 0.995 | locus YHR129C, strain ARP1, hits give low values 0.997 | locus YHR142W, strain chs7, hits give low values 1.03 | locus YHR200W, strain rpn10, hits give low values 1 | locus YIL066C, strain RNR3, hits give low values 0.973 | locus YIL073C, strain SPO22, hits give low values 1.06 | locus YIL125W, strain kgd1, hits give low values 0.993 | locus YIR030C, strain dcg1, hits give low values 0.993 | locus YJL092W, strain hpr5, hits give low values 1.02 | locus YJL095W, strain BCK1 (second series), hits give low values 0.972 | locus YJL095W, strain BCK1, hits give low values 0.968 and 1.01 | locus YJL115W, strain asf1, hits give low values 1.01 | locus YJL129C, strain trk1, hits give low values 1.04 | locus YJL134W, strain LCB3, hits give low values 0.994 | locus YJL154C, strain vps35, hits give low values 1.03 | locus YJL164C, strain tpk1, hits give low values 1.02 | locus YJL166W, strain qcr8, hits give low values 0.989 | locus YJL168C, strain set2, hits give low values 0.995 | locus YJL187C, strain SWE1 (second series), hits give low values 0.971 | locus YJR043C, strain POL32, hits give low values 0.986 | locus YJR066W, strain TOR1, hits give low values 0.969 | locus YJR075W, strain HOC1, hits give low values 0.979
